Screens: PubChem, several laboratories
Most compounds without a hit are left out; they make up all but 3.7% or so of the library.
PfHsp90 yeast 2 = growth inhibition of PfHsp90-expressing yeast, primary screen, antimalarial PfHsp90 inhibitor project, S. cerevisiae, BacTiter-Glo luminescence, single point, set 2. BacTiter-Glo ATP, 48 h; yeast lacking PDR1 and PDR3 efflux regulators. inhibition, % at 9.4 µM. hit rate 0.32% among 310,000. AID 504621, 2011;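 active = every replicate shows inhibition above about 80%, whatever the replicate mean, limit read from the data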;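 note: 0% = DMSO neutral controls and 100% = 20 µM radicicol positive controls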
TIM10 inh = growth inhibitors of isogenic TIM10 control yeast, primary screen, counter-screen for tim10-1 yeast inhibitor project, luminescence, uHTS; S. cerevisiae TIM10 strain growth, BacTiter-Glo luminescence, 24 h; hit rate 1.4% among 330,000; inhibition, % at 10 µM;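 active = inhibition of 40% or more at the single tested concentration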;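 note: wild-type TIM10 isogenic control strain grown at permissive 25 °C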
tim10-1 inh = growth inhibitors of tim10-1 mutant yeast, primary screen, luminescence, uHTS | S. cerevisiae tim10-1 ts strain growth, BacTiter-Glo, 24 h | hit rate 2.2% among 330,000 | AID 463190, 2010 | inhibition, % at 20 µM;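 active = inhibition of at least 40%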;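 note: mutant grown at 25 °C; 0% = DMSO wells with yeast and 100% = wells holding no yeast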
Rce1 inhib = yeast Rce1p protease inhibitors, primary screen, biochemical, fluorescence, cell-free homogeneous; CAAX prenyl protease 2 (Saccharomyces cerevisiae (strain ATCC 204508 / S288c)), Q03530; yeast membranes, quenched prenylated peptide cleavage fluorescence; calls only; hit rate 0.27% among 290,000;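 active = fall in fluorescence gain of 50% or more versus controls, with final raw signal at or below 3038400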;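 note: plate controls were neutral control wells for no effect and wells lacking membranes for full effect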
Target sequence (Q03530 whole entry, looked up): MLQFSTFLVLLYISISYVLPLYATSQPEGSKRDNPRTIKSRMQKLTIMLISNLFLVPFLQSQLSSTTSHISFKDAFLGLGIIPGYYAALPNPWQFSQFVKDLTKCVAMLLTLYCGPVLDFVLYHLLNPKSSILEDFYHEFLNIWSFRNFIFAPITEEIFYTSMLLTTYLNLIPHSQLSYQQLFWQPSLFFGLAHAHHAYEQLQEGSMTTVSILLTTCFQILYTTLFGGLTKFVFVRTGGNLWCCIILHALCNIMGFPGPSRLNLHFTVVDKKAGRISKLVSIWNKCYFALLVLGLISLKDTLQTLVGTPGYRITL
tim23-1 inh = growth inhibitors of tim23-1 mutant yeast, primary screen, luminescence, uHTS. S. cerevisiae tim23-1 growth, BacTiter-Glo luminescence, 24 h. inhibition, % at 20 µM. hit rate 1.3% among 330,000;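 active = growth inhibition of the mutant yeast at or above 50%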;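 note: temperature-sensitive mutant grown at 25 °C; plate controls were DMSO-treated mutant yeast for no effect and medium wells lacking yeast for full effect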
tim10-1 confirm = growth inhibitors of tim10-1 mutant yeast, confirmation, single concentration, luminescence, S. cerevisiae; shares compounds with tim10-1 inh; S. cerevisiae tim10-1 ts strain growth, BacTiter-Glo, 24 h; inhibition, % at 20 µM; hit rate 56% among 7,400;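 active = inhibition of yeast growth at or above a set limit in either of two repeat tests at 20 µM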;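 note: tim10-1 mutant grown at permissive 25 °C to find synthetic lethal compounds; 0% = DMSO yeast wells and 100% = medium wells without yeast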
TIM10 conf = growth inhibitors of wild-type TIM10 yeast, confirmation, counter-screen for tim10-1 synthetic lethality project, single concentration, luminescence, S. cerevisiae; shares compounds with TIM10 inh; S. cerevisiae tim10 strain growth, BacTiter-Glo luminescence, 24 h; inhibition, % at 10 µM; hit rate 63% among 4,600; AID 463215, 2010;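 active = inhibition of yeast growth at or above a set limit in either of two replicates at 10 µM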;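 note: this counterscreen used the strain with wild-type TIM10; 0% = yeast with DMSO and 100% = medium wells lacking yeast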
tim23-1 conf = tim23-1 mutant yeast growth inhibitors, confirmation, luminescence, single concentration; shares compounds with tim23-1 inh; S. cerevisiae tim23-1 growth, BacTiter-Glo luminescence, 24 h; inhibition, % at 20 µM; hit rate 83% among 4,400;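 active = inhibition above about 39% in either of two replicate wells at 20 µM, limit read from the data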;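 note: temperature-sensitive tim23-1 mutant grown at 25 °C; 0% = DMSO wells with yeast and 100% = medium wells without yeast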
The depositor's hits bear a star; i = inactive; . = not tested or not shown.

SMILES	PfHsp90 yeast 2	TIM10 inh	tim10-1 inh	Rce1 inhib	tim23-1 inh	tim10-1 confirm	TIM10 conf	tim23-1 conf
O=C(/C=C/c1ccco1)NC(=S)Nc1ccccc1N1CCOCC1	.	43*	50*	i	55*	27	51*	48*
O=C(NCc1cccs1)c1cccn2c(=O)c3sccc3nc12	-23	-12	-6	i	-1	.	.	.
Cc1ccc(-n2c(SCC(N)=O)nc3c(c2=O)C2(CCCC2)Cc2ccccc2-3)cc1	12	32	49*	i	52*	36*	.	44*
Fc1ccc(C2Nc3cccc4cccc(c34)N2)cc1	21	31	45*	i	57*	30	.	51*
COC(=O)CSc1nc(C)c(C)c(C)c1C(N)=O	7	-13	5	i	1	.	.	.
CCN(Cc1ccccc1)C(c1ccncc1)c1nnnn1C(C)(C)C (configuration not stated)	-22	30	41*	.	53*	39*	.	37
CCn1c2ccccc2c2cc(/C(C)=N/O)ccc21	5	42*	61*	i	75*	56*	45*	84*
CC(=O)Cc1nsc(NC(=O)c2ccc(-c3ccccc3Cl)o2)n1	66	25	48*	i	51*	43*	.	51*
O=C(O)c1ccccc1C(=O)Nc1ccc(Oc2cccc3ccccc23)cc1	-3	.	.	.	.	.	.	.
CCN(CC)C(=O)c1ccc2c(=O)n(Cc3cccc(Br)c3)c(=S)[nH]c2c1	.	5	6	i	21	.	.	.
O=S(=O)(c1cccs1)N1CCN(c2ccnc3cc(Cl)ccc23)CC1	15	23	45*	i	51*	35*	.	44*
Cc1ccc(Nc2cc(C)nc(-c3ccccc3)n2)cc1	32	39	42*	i	51*	33*	.	58*
O=[N+]([O-])c1ccc(Cl)cc1Sc1nc2ccccc2o1	-1	20	13	i	24	.	.	.
COc1cc2c(cc1NC(=O)COc1ccccc1OC)oc1ccccc12	2	-10	19	i	-8	.	.	.
COc1cc(C(=O)O/N=C2/C=C(C)C(=O)C=C2C)cc(OC)c1OC	16	30	37	i	33	.	.	.
C=CCOc1ccc(C(=O)/C=C2/C(=O)Nc3ccccc32)cc1	-49	77*	84*	i	88*	86*	90*	77*
COc1ccc(C2C(C#N)=C(SC)NC3=C2C(=O)CC(C)(C)C3)cc1 (configuration not stated)	.	-3	4	i	8	.	.	.
O=S(=O)(c1ccc(NC(=S)NN=C2CCCCC2)cc1)N1CCOCC1	.	10	19	i	10	.	.	.
N#CCC(=O)Nc1ncc(Cc2ccccc2Cl)s1	-1	11	12	i	31	.	.	.
COc1ccc(C2=NCCn3nc4ccccc4c32)cc1	-8	2	5	.	6	.	.	.
CC(C)Cn1nc(C(=O)Nc2nnc(C3CC3)s2)c2ccccc2c1=O	-17	20	47*	.	52*	29*	.	41*
OCCNCCSc1nc(C2CCCCC2)n(-c2ccccc2Cl)n1	-2	-1	10	i	-3	.	.	.
CSCCC(NC(=O)c1ccccc1Br)C(=O)NNC(=O)C1COc2ccccc2O1 (configuration not stated)	26	.	.	.	.	.	.	.
COc1ccc(C(=O)NC(=S)NC(C)C)cc1Br	-9	18	-4	i	40	.	.	.
CC1CC(C)CN(C(=O)CCNC(=O)c2ccccc2Cl)C1 (configuration not stated)	-9	11	21	i	15	.	.	.
SMILES	PfHsp90 yeast 2	TIM10 inh	tim10-1 inh	Rce1 inhib	tim23-1 inh	tim10-1 confirm	TIM10 conf	tim23-1 conf
O=C(COc1ccc(Cl)cc1Br)NC(=O)NC1CCCC1	.	15	51*	.	52*	39*	.	63*
O=C(Nc1cc(Cl)ccc1-n1cncn1)c1ccc([N+](=O)[O-])o1	.	48*	72*	i	66*	58*	56*	50*
O=C1C(SCCO)=C(SCCO)C(=O)c2ccccc21	-6	52*	86*	.	80*	93*	38*	75*
Cc1ccc(C)c2sc(N3CCN(C(=O)c4ccc([N+](=O)[O-])o4)CC3)nc12	.	-102	70*	i	73*	60*	.	7
COc1cc2c(cc1OC)C(c1ccc(-c3ccc(Cl)c(Cl)c3)o1)=NCC2	-3	37	56*	i	57*	44*	.	54*
COC(CNC(=O)Cc1c(C)nc2c(-c3ccccc3)c(C)nn2c1C)OC	-6	5	-1	i	12	.	.	.
NC(=O)c1c(NC(=O)c2ccc(F)cc2Cl)sc2c1CCC2	-4	12	13	i	5	.	.	.
CS(=O)(=O)c1ccc2nc(NC(=O)c3cccs3)sc2c1	32	31	44*	.	60*	41*	.	54*
NNC(=O)c1cccc(COc2cccc(Br)c2)c1	22	36	45*	.	51*	29	.	18
Nc1ccc2nn(-c3cc([N+](=O)[O-])ccc3O)nc2c1	-70	28	51*	i	58*	38*	.	53*
Clc1ccc(-c2c(C3=NCCCN3)nnn2-c2ccc(Cl)cc2)cc1	8	.	.	i	.	.	.	.
CC(C)CC(=O)Nc1ccc2nn(-c3ccccc3)nc2c1	16	20	-16	i	8	.	.	.
O=C(CSc1nnc(-c2cccc(F)c2)o1)Nc1nncs1	11	-4	11	i	-16	.	.	.
Cn1cnnc1SCC(=O)c1c(N)n(Cc2ccccc2)c(=O)n(C)c1=O	-27	9	-9	i	-2	.	.	.
Cc1cc(C(=O)NNC(=S)NCc2ccco2)n(C)n1	-3	4	-5	i	0	.	.	.
